Measurements taken from the supplement of paper PMC7366291.
Counter-ions that a name gives are not always drawn. ± gives the standard deviation or the standard deviation of the averaged measurements.

Legend:
Conditions in all cases: 25 µM; exposure: 24-48 hpf
[1] = tested on: Danio rerio Tg(wt1b:EGFP) embryo, pronephros; test: glomerular separation, fold change vs DMSO control; higher = glomeruli further apart (abnormal)
Outline: (§1)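 From 24 to 48 hpf, at 28.5°C, dechorionated Tg(wt1b:EGFP) zebrafish embryos sat in HEPES-buffered E3 with 0.003% PTU carrying 25 μM compound and 0.5% DMSO. Their pronephroi were imaged dorsally in 96-well plates filled with agarose, using 470 nm light and 10 z-slices. A Fiji macro measured distances and angles between 16 reference points that were set manually on maximum projections, and any value more than 2 SD from its feature mean was excluded. Features are expressed as fold change relative to the mean of DMSO-treated embryos imaged on the same day.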

[2] = tested on: Danio rerio Tg(wt1b:EGFP) embryo, pronephros; test: glomerular width (mean of left and right), fold change vs DMSO control; higher = wider glomerulus
Outline: as §1

[3] = tested on: Danio rerio Tg(wt1b:EGFP) embryo, pronephros; test: fraction of imaged embryos annotated as normal kidney; higher = less nephrotoxic; extreme values may be limits of the assay
Outline: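 Dechorionated Tg(wt1b:EGFP) zebrafish embryos were exposed in 12-well plates to 25 μM compound in 0.5% DMSO, 5 mM HEPES-buffered E3 with 0.003% PTU, from 24 to 48 hpf at 28.5°C. Tricaine-anaesthetised larvae were oriented dorsally in agarose-filled 96-well plates, and pronephroi were imaged by widefield fluorescence (470 nm, 10 z-slices). Each embryo was manually annotated from maximum projections. The read-out is the fraction of embryos per treatment assigned to the normal-kidney category.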

[4] = tested on: Danio rerio Tg(wt1b:EGFP) embryo, pronephros; test: pronephric angle neck segment to proximal convoluted tubule (mean of left and right), fold change vs DMSO control; higher = larger pronephric angle
Outline: as §1

SMILES | glomerular separation [1] | glomerular width [2] | fraction of imaged embryos annotated as normal kidney [3] | pronephric angle neck segment [4]
c1ccc2[nH]c(-c3cscn3)nc2c1 [Tiabendazole] | 1.4 ± 0.65 | 1.01 ± 0.12 | 0.667 | 1.04 ± 0.02
COCC(=O)Nc1c(I)c(C(=O)NCC(O)CO)c(I)c(C(=O)N(C)CC(O)CO)c1I (configuration not stated) [Iopromide] | 0.857 ± 0.4 | 1.02 ± 0.041 | 0.917 | 0.97 ± 0.023
Cc1ccccc1N1C(=O)c2cc(S(N)(=O)=O)c(Cl)cc2NC1C (configuration not stated) [Metolazone] | 0.86 ± 0.34 | 1 ± 0.062 | 0.917 | 1.03 ± 0.016
CN1CCN(CCCN2c3ccccc3Sc3ccc(S(=O)(=O)N(C)C)cc32)CC1 [Thioproperazine dimesylate] | 0.945 ± 0.3 | 0.988 ± 0.028 | 0.917 | 0.945 ± 0.046
CCOC(=O)n1ccn(C)c1=S [Carbimazole] | 1.35 ± 0.58 | 0.997 ± 0.029 | 0.667 | 1.052 ± 0.0026
CCC1(c2ccccc2)C(=O)NCNC1=O [Primidone] | 0.835 ± 0.33 | 1.0079 ± 0.00034 | 0.917 | 1.03 ± 0.025
O=C(O)c1ccccc1C(=O)Nc1ccc(S(=O)(=O)Nc2nccs2)cc1 [Phthalylsulfathiazole] | 0.926 ± 0.31 | 1.02 ± 0.015 | 0.833 | 0.943 ± 0.071
COC1=CC(=O)C[C@@H](C)[C@]12Oc1c(Cl)c(OC)cc(OC)c1C2=O [Griseofulvin] | 0.952 ± 0.29 | 1 ± 0.023 | 0.917 | 0.947 ± 0.01
CN(C)CCN(Cc1cccs1)c1ccccn1 [Methapyrilene hydrochloride] | 0.984 ± 0.37 | 0.99 ± 0.077 | 0.917 | 0.9838 ± 0.0071
CCCCNc1ccc(C(=O)OCCOCCOCCOCCOCCOCCOCCOCCOCCOC)cc1 [Benzonatate] | 1.12 ± 0.54 | 0.897 ± 0.012 | 0.7 | 1.09 ± 0.039
Nc1cc(C(Cl)=C(Cl)Cl)c(S(N)(=O)=O)cc1S(N)(=O)=O [Clorsulon] | 0.798 ± 0.23 | 0.948 ± 0.062 | 0.917 | 0.935 ± 0.044
COc1cc(C(=O)NS(=O)(=O)c2ccccc2C)ccc1Cc1cn(C)c2ccc(NC(=O)OC3CCCC3)cc12 [Zafirlukast] | 0.957 ± 0.46 | 0.9694 ± 0.0078 | 1 | 1.09 ± 0.065
c1ccc([C@H]2CN3CCSC3=N2)cc1 [Levamisole hydrochloride] | 0.699 ± 0.16 | 1.08 ± 0.018 | 0.917 | 0.979 ± 0.016
CN1C(=O)OC(C)(C)C1=O [Trimethadione] | 0.837 ± 0.27 | 0.996 ± 0.064 | 0.75 | 0.935 ± 0.026
C=C1c2cccc(O)c2C(=O)C2=C(O)[C@]3(O)C(=O)C(C(N)=O)=C(O)[C@@H](N(C)C)[C@@H]3[C@@H](O)[C@H]12 [Methacycline hydrochloride] | 0.724 ± 0.4 | 1.11 ± 0.0095 | 0.818 | 0.984 ± 0.018
Cc1cccc(C)c1NC(=O)C(C)N (configuration not stated) [Tocainide hydrochloride] | 1.08 ± 0.37 | 0.975 ± 0.0083 | 1 | 0.941 ± 0.048
CCOC(=O)C1=C(C)NC(C)=C(C(=O)OCC)C1c1ccccc1/C=C/C(=O)OC(C)(C)C [Lacidipine] | 6.82 ± 2.2 | 0.671 ± 0.0078 | 0.167 | 1.11 ± 0.073
COc1ccc2[nH]cc(CCNC(C)=O)c2c1 [Melatonin] | 0.974 ± 0.26 | 0.989 ± 0.026 | 0.917 | 1.02 ± 0.056
O=C1NCC2(CCN(CCc3ccccc3)CC2)O1 [Fenspiride hydrochloride] | 1.24 ± 0.7 | 0.944 ± 0.024 | 0.833 | 1.09 ± 0.038
Cc1c(F)c(N2CCNC(C)C2)cc2c1c(=O)c(C(=O)O)cn2C1CC1 (configuration not stated) [Grepafloxacin] | 0.897 ± 0.35 | 1.033 ± 0.0021 | 0.75 | 0.985 ± 0.013

SMILES | glomerular separation [1] | glomerular width [2] | fraction of imaged embryos annotated as normal kidney [3] | pronephric angle neck segment [4]
Nc1ccc(S(=O)(=O)Nc2cnc3ccccc3n2)cc1 [Sulfaquinoxaline sodium salt] | 0.886 ± 0.3 | 0.97 ± 0.033 | 1 | 1.09 ± 0.012
C[C@H](CCC(=O)O)[C@H]1CC[C@H]2[C@@H]3C(=O)C[C@@H]4CC(=O)CC[C@]4(C)[C@H]3CC(=O)[C@]12C [Dehydrocholic acid] | 0.9 ± 0.25 | 0.978 ± 0.07 | 0.833 | 0.984 ± 0.029
C[C@H](CCC(=O)O)[C@H]1CC[C@H]2[C@@H]3[C@@H](O)C[C@@H]4C[C@H](O)CC[C@]4(C)[C@H]3CC[C@]12C [Urosiol] | 1.3 ± 0.7 | 0.775 ± 0.074 | 0.583 | 0.965 ± 0.032
CCCC1O[C@@H]2C[C@H]3[C@@H]4CCC5=CC(=O)C=C[C@]5(C)[C@H]4[C@@H](O)C[C@]3(C)[C@]2(C(=O)CO)O1 (some centres not stated) [Budesonide] | 0.957 ± 0.24 | 1.29 ± 0.049 | 0.833 | 1.04 ± 0.12
CC(Oc1ccccc1)C(=O)N[C@@H]1C(=O)N2[C@@H]1SC(C)(C)[C@@H]2C(=O)O (some centres not stated) [Phenethicillin potassium salt] | 0.88 ± 0.24 | 0.963 ± 0.057 | 0.667 | 0.989 ± 0.028
CC(C)(C)NC[C@H](O)COc1cccc2c1CCCC2=O [(-) -Levobunolol hydrochloride] | 0.705 ± 0.17 | 1.07 ± 0.0039 | 0.917 | 0.944 ± 0.052
Clc1ccc(COC(Cn2ccnc2)c2ccc(Cl)cc2Cl)cc1 (configuration not stated) [Econazole nitrate] | 2.58 ± 1.3 | 0.9791 ± 0.0056 | 0.417 | 1.2 ± 0.0047
CC(C)NNC(=O)c1ccncc1 [Iproniazide phosphate] | 0.735 ± 0.21 | 1.03 ± 0.024 | 1 | 0.9788 ± 0.0054
Cc1noc(NS(=O)(=O)c2ccc(N)cc2)c1C [Sulfisoxazole] | 0.975 ± 0.37 | 1.04 ± 0.058 | 0.75 | 0.97 ± 0.044
COc1c(N2CCNC(C)C2)c(F)cc2c(=O)c(C(=O)O)cn(C3CC3)c12 (configuration not stated) [Gatifloxacin] | 0.71 ± 0.24 | 1.02 ± 0.054 | 0.917 | 1 ± 0.04
C[C@]1(Cn2ccnn2)[C@H](C(=O)O)N2C(=O)C[C@H]2S1(=O)=O [Tazobactam] | 0.923 ± 0.63 | 1.07 ± 0.018 | 0.75 | 0.985 ± 0.018
CCC(=O)O[C@@H](O[P@](=O)(CCCCc1ccccc1)CC(=O)N1C[C@H](C2CCCCC2)C[C@H]1C(=O)O)C(C)C [Fosinopril] | 1.05 ± 0.44 | 1.01 ± 0.023 | 0.7 | 1.03 ± 0.013
CN(C/C=C/C#CC(C)(C)C)Cc1cccc2ccccc12 [Terbinafine] | 1.03 ± 0.34 | 1 ± 0.012 | 1 | 1.01 ± 0.025
O=C1[C@H](CC[C@H](O)c2ccc(F)cc2)[C@@H](c2ccc(O)cc2)N1c1ccc(F)cc1 [Ezetimibe] | 1.28 ± 0.36 | 1.01 ± 0.015 | 0.75 | 0.992 ± 0.059
CC[N+](CC)(CC)CCC(O)(c1ccccc1)C1CCCCC1 (configuration not stated) [Tridihexethyl chloride] | 1.14 ± 0.4 | 0.925 ± 0.012 | 0.818 | 1.04 ± 0.026
NC[C@H]1CC[C@H](C(=O)O)CC1 [Tranexamic acid] | 0.901 ± 0.18 | 0.9771 ± 0.0082 | 1 | 1.05 ± 0.022
CSc1ccc2c(c1)N(CCC1CCCCN1C)c1ccccc1S2 (configuration not stated) [Thioridazine hydrochloride] | 1.12 ± 0.33 | 1.03 ± 0.047 | 0.75 | 0.9994 ± 0.0046
COc1cc2nc(N3CCN(C(=O)c4ccco4)CC3)nc(N)c2cc1OC [Prazosin hydrochloride] | 0.618 ± 0.16 | 1 ± 0.021 | 0.917 | 1.03 ± 0.04
CC(C)NCC(O)c1ccc(O)c(O)c1 (single isomer, unassigned; (+)) [(+)-Isoproterenol (+)-bitartrate salt] | 1.57 ± 0.7 | 1.03 ± 0.023 | 0.833 | 1 ± 0.015
O=S(=O)(O)CCS [Mesna] | 0.716 ± 0.21 | 1.07 ± 0.057 | 1 | 1.07 ± 0.047

SMILES | glomerular separation [1] | glomerular width [2] | fraction of imaged embryos annotated as normal kidney [3] | pronephric angle neck segment [4]
COC(=O)C1=C(C#N)NC(C)=C(C(=O)OC(C)C)C1c1cccc([N+](=O)[O-])c1 (configuration not stated) [Nilvadipine] | 4.44 ± 1.4 | 0.7 ± 0.04 | 0.167 | 1.09 ± 0.17
Nc1nc(CC(=O)Nc2ccc(CCNC[C@H](O)c3ccccc3)cc2)cs1 [Mirabegron] | 0.841 ± 0.26 | 1.04 ± 0.067 | 0.833 | 0.965 ± 0.014
CN[C@H]1CC[C@@H](c2ccc(Cl)c(Cl)c2)c2ccccc21 [Sertraline] | 0.914 ± 0.35 | 0.973 ± 0.035 | 0.917 | 0.969 ± 0.045
Cc1ccc(-c2ncc(Cl)cc2-c2ccc(S(C)(=O)=O)cc2)cn1 [Etoricoxib] | 0.967 ± 0.19 | 1.023 ± 0.0032 | 0.833 | 1.04 ± 0.042
CN(C)CCCN1c2ccccc2CCc2ccc(Cl)cc21 [Clomipramine hydrochloride] | 1.18 ± 0.38 | 0.947 ± 0.035 | 0.667 | 1.06 ± 0.014
Cc1[nH]cnc1CN1CCc2c(c3ccccc3n2C)C1=O [Alosetron hydrochloride] | 0.809 ± 0.28 | 1.027 ± 0.0085 | 0.917 | 0.977 ± 0.015
COc1ccnc(C[S+]([O-])c2nc3cc(OC(F)F)ccc3[nH]2)c1OC (configuration not stated) [Pantoprazole sodium] | 1.04 ± 0.33 | 1.042 ± 0.0056 | 0.833 | 1.062 ± 0.0021
O=C(OCCOCCO)c1ccccc1Nc1cccc(C(F)(F)F)c1 [Etofenamate] | 3.04 ± 0.95 | 0.684 ± 0.026 | 0 | 1.75 ± 0.018
Cc1cccc(C)c1NC(=O)C1CCCCN1C (configuration not stated) [Mepivacaine hydrochloride] | 0.751 ± 0.32 | 1.06 ± 0.058 | 0.917 | 0.991 ± 0.054
C#C[C@]1(O)CC[C@H]2[C@@H]3CCC4=CC(=O)CC[C@@H]4[C@H]3CC[C@@]21C [Norethindrone] | 0.967 ± 0.35 | 0.934 ± 0.068 | 0.909 | 1 ± 0.022
CN1C(=O)CC(c2ccccc2)C1=O (configuration not stated) [Phensuximide] | 0.924 ± 0.43 | 0.9434 ± 0.0058 | 0.889 | 0.997 ± 0.013
Cc1onc(-c2c(Cl)cccc2Cl)c1C(=O)N[C@@H]1C(=O)N2[C@@H]1SC(C)(C)[C@@H]2C(=O)O [Dicloxacillin sodium salt hydrate] | 1.24 ± 0.43 | 1.009 ± 0.0084 | 0.818 | 0.998 ± 0.017
Nc1nc(=O)n([C@@H]2CS[C@H](CO)O2)cc1F [(-)-Emtricitabine] | 1.08 ± 0.4 | 1.06 ± 0.019 | 0.917 | 0.999 ± 0.073
Cc1cc2c(s1)Nc1ccccc1N=C2N1CCN(C)CC1 [Olanzapine] | 0.786 ± 0.41 | 0.925 ± 0.034 | 0.917 | 1.01 ± 0.041
CNCCC=C1c2ccccc2CCc2ccccc21 [Nortriptyline hydrochloride] | 1.04 ± 0.35 | 0.9614 ± 0.0024 | 0.833 | 1.03 ± 0.011
Cn1cnc2c1c(=O)[nH]c(=O)n2C [Theobromine] | 0.91 ± 0.41 | 0.947 ± 0.022 | 0.667 | 1.0118 ± 0.00063
CC(C)Oc1ccc2c(=O)c(-c3ccccc3)coc2c1 [Ipriflavone] | 0.901 ± 0.33 | 0.918 ± 0.049 | 0.833 | 1.06 ± 0.028
C[C@@H](c1ncncc1F)[C@](O)(Cn1cncn1)c1ccc(F)cc1F [Voriconazole] | 0.875 ± 0.21 | 1.02 ± 0.015 | 0.5 | 1.01 ± 0.027
